One assay deals with MRPS24. Description: pooled miR-30 sensor sort-seq; sequence = guide strand. As to conditions: shRNA.
For TTGGAGGTGGAGTCGCACAGGA, the sensor-assay potency score (higher = more potent) is -0.602.

Sequence TACTTGTGTGGAGACAACTGCC came in with a sensor-assay potency score (higher = more potent) of -0.594.

On to TAAAACCAGCTGGTCAGCCAGG, for which the sensor-assay potency score (higher = more potent) was -1.47.

With TAGGACAGCAAAGTTTCACTGT, the sensor-assay potency score (higher = more potent) amounted to 0.628.

For the sequence TACCCCACATGAACTTGCGAAG, the sensor-assay potency score (higher = more potent) was -1.43.

TAAAAGTAGGACAGCAAAGTTT showed a sensor-assay potency score (higher = more potent) of -1.12.

TTGTGTGGAGACAACTGCCTCA gave a sensor-assay potency score (higher = more potent) of -0.151.

Regarding AAGGAAAACATCCTCCACCGTT, the sensor-assay potency score (higher = more potent) was -0.646.

Regarding TTCACTGTAGCCCACGAGGAAG, the sensor-assay potency score (higher = more potent) was -1.08.

For the sequence TGTGCAGCGACAGCCAGCCTTT, the sensor-assay potency score (higher = more potent) is -0.931.

Sequence TTTGTAAAAGTAGGACAGCAAA came in with a sensor-assay potency score (higher = more potent) of -1.45.

In turn, TAGGTCACCGGCTTGTCCCCCT came in with a sensor-assay potency score (higher = more potent) of 0.167.

The target of another assay is MRS2. Described as above. As to conditions: shRNA.
In the case of TAAACCGGTGCACTTCACCTGC, the sensor-assay potency score (higher = more potent) was -0.316.

Sequence TGAATCATCAATCAGCACCCTA gave a sensor-assay potency score (higher = more potent) of -0.284.

Sequence TACACAGAGCTCTTCTAGCAAC showed a sensor-assay potency score (higher = more potent) of -1.3.

Sequence TTGATACACAGAGCTCTTCTAG had a sensor-assay potency score (higher = more potent) of -0.709.

TAATATCAGAAGACACTCTGGA returned a sensor-assay potency score (higher = more potent) of 0.725.

Regarding TTCCATGCTTCTATCTGCCAGA, the sensor-assay potency score (higher = more potent) is -0.489.

Sequence TGTGATACTCATTACATGCTGA had a sensor-assay potency score (higher = more potent) of 0.129.

For TAGCAACTCTTCCTCATCCAAG, the sensor-assay potency score (higher = more potent) is -1.

Take TTAATATCTGTTTCTAACTCTG: the sensor-assay potency score (higher = more potent) was 0.197.

With TAATATCTGTTTCTAACTCTGA, the sensor-assay potency score (higher = more potent) is -0.212.

For TTTGTCACAGTAAATACTGGGG, the sensor-assay potency score (higher = more potent) came to 0.152.

In another assay the target is MST4. The description is as above. Conditions: shRNA.
Take TTATCATAGACAAACAACTCAG: the sensor-assay potency score (higher = more potent) was -0.749.

In turn, TATTTTGTTACATATGAGCTGT registered a sensor-assay potency score (higher = more potent) of -0.0518.

With TAAAATTGCCTCTTCTACCTAA, the sensor-assay potency score (higher = more potent) is 0.733.

Regarding TATAGGACAATTTATTACCATG, the sensor-assay potency score (higher = more potent) was -1.23.

In turn, TTCAACATTACCAAACACCTAT displayed a sensor-assay potency score (higher = more potent) of -0.0444.

TAATATTTGACAATTACTCAGA: the sensor-assay potency score (higher = more potent) is -0.142.

For TTTGTGAACAGTTCTTCTGGAT, the sensor-assay potency score (higher = more potent) is 0.425.

In turn, TAGTTTAATAGCTTCTTCCAAA gave a sensor-assay potency score (higher = more potent) of -1.19.

For the sequence TTTAATAGCAACGACTTGCTGG, the sensor-assay potency score (higher = more potent) worked out at 0.885.

Take TAAACTGTAATTGTGTTTCAGT: the sensor-assay potency score (higher = more potent) amounted to 0.0353.

In turn, TATCATAGACAAACAACTCAGG returned a sensor-assay potency score (higher = more potent) of -0.251.

Take TTGCTTTAAATTTCTAACCATG: the sensor-assay potency score (higher = more potent) was -1.11.

For a further assay, the target named is MTDH. The description is as above. As to conditions: shRNA.
TAAATTAAGATCGTTCTTGTTC: the sensor-assay potency score (higher = more potent) was found to be 0.14.

As to TTCTTCTGTTCCTCGCTCCGGA, the sensor-assay potency score (higher = more potent) was -0.0167.

TTACACTTTGAGGTGTTCGAAC came in with a sensor-assay potency score (higher = more potent) of -0.892.

Turning to TTCTAATTCTTCTGTGTCCTGT, the sensor-assay potency score (higher = more potent) was found to be 0.277.

For the sequence TATTCTTCTTGGAACCAACAGG, the sensor-assay potency score (higher = more potent) was -0.744.

Values taken from the OligoGym collection.
Note: reference of the scale not given here.
